Measurements: ChEMBL document CHEMBL1961873, “Compounds: GSK PKIS; Assays: Nanosyn kinase panel” (2012)

Each compound was assayed against Maternal embryonic leucine zipper kinase (Homo sapiens) (UniProt Q14680). Details: at 1 µM.
Sequence of Maternal embryonic leucine zipper kinase (Homo sapiens) (Q14680 whole entry, looked up): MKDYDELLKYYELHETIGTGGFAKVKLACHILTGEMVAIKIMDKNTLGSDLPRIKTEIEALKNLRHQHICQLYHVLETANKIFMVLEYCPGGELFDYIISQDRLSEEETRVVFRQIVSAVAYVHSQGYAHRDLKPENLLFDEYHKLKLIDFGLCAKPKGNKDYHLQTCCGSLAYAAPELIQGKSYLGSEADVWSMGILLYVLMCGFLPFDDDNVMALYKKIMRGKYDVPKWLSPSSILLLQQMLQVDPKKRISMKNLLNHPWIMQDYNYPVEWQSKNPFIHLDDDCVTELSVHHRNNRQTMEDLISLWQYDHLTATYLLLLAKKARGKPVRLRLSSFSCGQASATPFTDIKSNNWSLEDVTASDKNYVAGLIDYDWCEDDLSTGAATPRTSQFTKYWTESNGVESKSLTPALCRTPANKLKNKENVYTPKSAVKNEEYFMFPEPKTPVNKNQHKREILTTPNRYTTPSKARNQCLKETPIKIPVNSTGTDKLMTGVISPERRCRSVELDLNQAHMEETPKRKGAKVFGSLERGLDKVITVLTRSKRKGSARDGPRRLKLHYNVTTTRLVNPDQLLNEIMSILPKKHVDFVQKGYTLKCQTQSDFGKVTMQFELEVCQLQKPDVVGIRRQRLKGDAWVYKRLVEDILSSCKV

Question: How did the inhibition turn out when `CC1=C(C(=O)Nc2cc(Cl)c3[nH]ncc3c2)C(c2ccc(C(F)(F)F)cc2)CC(=O)N1` (configuration not stated) was run?
Answer: 7.81%

Question: For `CS(=O)(=O)CCNCc1coc(-c2ccc3ncnc(Nc4ccc(OCc5ccccc5)cc4)c3c2)c1`, which inhibition is on record?
Answer: 6.96%

Question: For `CCn1c(-c2nonc2N)nc2cnc(Oc3cccc(NC(=O)c4ccc(N(C)C)cc4)c3)cc21`, which inhibition is on record?
Answer: 44.2%

Question: For `CNC(=O)c1cc(-c2ccc(F)cc2)cc(-c2ccc(S(=O)(=O)N3CCCC3)cc2)c1N`, which inhibition is on record?
Answer: 3.17%

Question: With `O=S(=O)(CCNCc1ccc(-c2ccc3ncnc(Nc4ccc(OCc5cccc(F)c5)c(Cl)c4)c3c2)o1)c1ccccc1` as the compound, how does the inhibition read?
Answer: 3.07%

Question: With `N#Cc1c(NC(=O)c2ccc(F)cc2)sc2c1CCCC2` as the compound, how does the inhibition read?
Answer: 5.26%

Question: With `CNC(=O)c1cccc(C#Cc2cncnc2Nc2ccc(OCc3cccc(F)c3)c(Cl)c2)c1` as the compound, how does the inhibition read?
Answer: -0.86%

Question: With `CCn1c(-c2nonc2N)nc2c(C#CC(C)(C)O)nc(OC[C@H](N)c3ccccc3)cc21` as the compound, how does the inhibition read?
Answer: 82.1%

Question: `Nc1ncc(-c2cccc(S(N)(=O)=O)c2)c2scc(-c3ccc(F)c(Cl)c3)c12` was tested. Which inhibition did it give?
Answer: 2.9%

Question: With `c1ccc(COc2ccc(Nc3ncnc4ccc(-c5ccco5)cc34)cc2)cc1` as the compound, how does the inhibition read?
Answer: -3.64%

Question: With `N#Cc1c(NC(=O)CN2CCOCC2)sc2c1CCCC2` as the compound, how does the inhibition read?
Answer: 1.6%

Question: How did the inhibition turn out when `NS(=O)(=O)c1ccc(N/N=C2\C(=O)Nc3ccc4ncccc4c32)cc1` was run?
Answer: 93.4%

Question: With `O=C(O[C@H]1CN[C@H](C#Cc2cc3ncnc(Nc4ccc(Cc5ccccc5)cc4)c3s2)C1)N1CCOCC1` as the compound, how does the inhibition read?
Answer: -1.31%

Question: With `CC(=O)Nc1cccc(C#Cc2cncnc2Nc2ccc(OCc3cccc(F)c3)c(Cl)c2)c1` as the compound, how does the inhibition read?
Answer: 1.11%

Question: Which inhibition does the source give for `Cc1cccc(Nc2ncc(-c3ccccc3)o2)c1` here?
Answer: 9.64%

Question: How did the inhibition turn out when `FC(F)(F)c1cccc(-c2nn3ncccc3c2-c2ccnc(Nc3ccc4c(c3)OCCO4)n2)c1` was run?
Answer: 4.99%

Question: `CCNC(=O)O[C@H]1CN[C@H](C#Cc2cc3ncnc(Nc4ccc(OCc5cccc(F)c5)c(Cl)c4)c3s2)C1` was tested. Which inhibition did it give?
Answer: 4.99%

Question: With `CNC(=O)c1cncc(/C=C/c2ccccc2Cl)c1` as the compound, how does the inhibition read?
Answer: -3.52%

The compounds below were run against MAP kinase-interacting serine/threonine-protein kinase 1 (Homo sapiens) (UniProt Q9BUB5). Details: at 0.1 µM.
Sequence of MAP kinase-interacting serine/threonine-protein kinase 1 (Homo sapiens) (Q9BUB5 whole entry, looked up): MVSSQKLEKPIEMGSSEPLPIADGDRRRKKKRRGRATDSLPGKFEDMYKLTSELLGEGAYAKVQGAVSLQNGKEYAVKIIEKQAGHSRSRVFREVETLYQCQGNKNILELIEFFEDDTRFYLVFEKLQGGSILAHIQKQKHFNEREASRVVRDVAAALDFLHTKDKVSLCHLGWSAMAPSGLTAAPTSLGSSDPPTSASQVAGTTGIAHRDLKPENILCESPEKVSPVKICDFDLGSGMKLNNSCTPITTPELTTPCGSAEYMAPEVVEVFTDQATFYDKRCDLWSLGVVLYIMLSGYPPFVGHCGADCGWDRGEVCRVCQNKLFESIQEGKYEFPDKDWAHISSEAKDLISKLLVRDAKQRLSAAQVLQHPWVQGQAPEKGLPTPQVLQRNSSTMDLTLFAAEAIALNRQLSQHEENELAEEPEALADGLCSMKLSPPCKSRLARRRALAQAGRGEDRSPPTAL

Question: For `CCc1nn2ncccc2c1-c1ccnc(NC2CC2)n1`, which inhibition is on record?
Answer: 5.42%

Question: `COC(=O)c1sc(-n2cnc3cc(OC)c(OC)cc32)cc1OCc1ccccc1C(F)(F)F` was tested. Which inhibition did it give?
Answer: 3.55%

Question: How did the inhibition turn out when `[O-][S+]1CCN(Cc2ccc(-c3ccc4ncnc(Nc5ccc(OCc6cccc(F)c6)c(Cl)c5)c4c3)o2)CC1` was run?
Answer: 2.71%

Question: `CCn1c(-c2nonc2N)nc2c(C#CC(C)(C)O)ncc(OC3CCNCC3)c21` was tested. Which inhibition did it give?
Answer: 1.74%

Question: Which inhibition does the source give for `CC(C)(CO)CNC(=O)c1ccc2c(c1)/C(=N/Nc1ccc(S(N)(=O)=O)cc1)C(=O)N2` here?
Answer: 0.85%

Question: How did the inhibition turn out when `CCCN1CCC(c2ccc(Nc3nc(Nc4cc(F)ccc4C(N)=O)c4cc[nH]c4n3)c(OC)c2)CC1` was run?
Answer: 5.57%

Question: How did the inhibition turn out when `COc1ccc(-c2cc(-c3c[nH]nc3-c3ccccn3)ccn2)cc1` was run?
Answer: 3.19%

Question: How did the inhibition turn out when `COc1ccc(-c2cc3c(N)ncnc3o2)cc1` was run?
Answer: 0.35%

Question: With `COC(=O)Nc1nc2ccc(S(=O)(=O)c3ccc(NC(=O)Nc4cc(C(F)(F)F)ccc4F)cc3)cc2[nH]1` as the compound, how does the inhibition read?
Answer: 1.27%

Question: How did the inhibition turn out when `Fc1ccc(-c2nn3ccccc3c2-c2ccncc2)cc1` was run?
Answer: 0.31%

Question: For `CN1CCC(n2cnc(-c3ccc(F)cc3)c2-c2ccnc(N)n2)CC1`, which inhibition is on record?
Answer: 8.32%

Question: For `COc1cccc(-n2ncc3c(N/N=C/c4ccc(F)cc4)ncnc32)c1`, which inhibition is on record?
Answer: 4.58%

Question: With `Fc1cccc(COc2ccc(Nc3ncnc4sc(-c5ccco5)cc34)cc2Cl)c1` as the compound, how does the inhibition read?
Answer: 1.99%

Question: How did the inhibition turn out when `Fc1ccc(-c2cc(-c3c[nH]nc3-c3ccccn3)ccn2)cc1` was run?
Answer: 4.46%

Question: How did the inhibition turn out when `CCCN(CCS(C)(=O)=O)Cc1ccc(-c2ccc3ncnc(Nc4ccc(OCc5cccc(F)c5)c(Cl)c4)c3c2)o1` was run?
Answer: 3.79%

Question: Which inhibition does the source give for `COc1cccc(-c2c[nH]c3c(N/N=C/c4ccncc4)ncnc23)c1` here?
Answer: 15.4%

Question: With `CC1=C(C(=O)Nc2cc(Cl)c3[nH]ncc3c2)C(c2ccc(C(F)(F)F)cc2)CC(=O)N1` (configuration not stated) as the compound, how does the inhibition read?
Answer: 2.74%

Question: For `CS(=O)(=O)CCNCc1coc(-c2ccc3ncnc(Nc4ccc(OCc5ccccc5)cc4)c3c2)c1`, which inhibition is on record?
Answer: 3.46%

Question: How did the inhibition turn out when `CCn1c(-c2nonc2N)nc2cnc(Oc3cccc(NC(=O)c4ccc(N(C)C)cc4)c3)cc21` was run?
Answer: 2.31%

Question: With `CNC(=O)c1cc(-c2ccc(F)cc2)cc(-c2ccc(S(=O)(=O)N3CCCC3)cc2)c1N` as the compound, how does the inhibition read?
Answer: 0.63%

Question: For `O=S(=O)(CCNCc1ccc(-c2ccc3ncnc(Nc4ccc(OCc5cccc(F)c5)c(Cl)c4)c3c2)o1)c1ccccc1`, which inhibition is on record?
Answer: 2.9%

Question: Which inhibition does the source give for `N#Cc1c(NC(=O)c2ccc(F)cc2)sc2c1CCCC2` here?
Answer: 0.47%

Question: How did the inhibition turn out when `CNC(=O)c1cccc(C#Cc2cncnc2Nc2ccc(OCc3cccc(F)c3)c(Cl)c2)c1` was run?
Answer: 3.12%

Question: Which inhibition does the source give for `CCn1c(-c2nonc2N)nc2c(C#CC(C)(C)O)nc(OC[C@H](N)c3ccccc3)cc21` here?
Answer: 1.77%

Question: Which inhibition does the source give for `Nc1ncc(-c2cccc(S(N)(=O)=O)c2)c2scc(-c3ccc(F)c(Cl)c3)c12` here?
Answer: 3.42%

Question: For `c1ccc(COc2ccc(Nc3ncnc4ccc(-c5ccco5)cc34)cc2)cc1`, which inhibition is on record?
Answer: 1.35%

Question: For `N#Cc1c(NC(=O)CN2CCOCC2)sc2c1CCCC2`, which inhibition is on record?
Answer: 3.42%

Question: How did the inhibition turn out when `NS(=O)(=O)c1ccc(N/N=C2\C(=O)Nc3ccc4ncccc4c32)cc1` was run?
Answer: 4%

Question: Which inhibition does the source give for `O=C(O[C@H]1CN[C@H](C#Cc2cc3ncnc(Nc4ccc(Cc5ccccc5)cc4)c3s2)C1)N1CCOCC1` here?
Answer: 2.67%

Question: How did the inhibition turn out when `CC(=O)Nc1cccc(C#Cc2cncnc2Nc2ccc(OCc3cccc(F)c3)c(Cl)c2)c1` was run?
Answer: 2.02%

Question: `Cc1cccc(Nc2ncc(-c3ccccc3)o2)c1` was tested. Which inhibition did it give?
Answer: 1.9%

Question: How did the inhibition turn out when `FC(F)(F)c1cccc(-c2nn3ncccc3c2-c2ccnc(Nc3ccc4c(c3)OCCO4)n2)c1` was run?
Answer: 1.74%

Question: `CCNC(=O)O[C@H]1CN[C@H](C#Cc2cc3ncnc(Nc4ccc(OCc5cccc(F)c5)c(Cl)c4)c3s2)C1` was tested. Which inhibition did it give?
Answer: 2.75%

Question: For `CNC(=O)c1cncc(/C=C/c2ccccc2Cl)c1`, which inhibition is on record?
Answer: 4.17%
